Consider 19 compounds from PubChem BioAssay (NCI).

The structures appear in SMILES notation. “And” between values parts separate entries of the source, which are not always exact repeats. Equal values may be shown once. This is part of a sample that, as a whole, favours compounds with a hit. Of some 79,000 tested, about 15% had one in any assay. A number with no mark means an inactive call. The source made the active and inactive calls. No stated cut-off is given here; in the data, active means growth inhibition above about 70%; inactive means the rest.

Assay [1] is described as follows: NCI Yeast Anticancer Drug Screen. Data for the rad50 strain (AID 155).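 Further: 0% = growth of vehicle-only cultures of the same strain.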 To be noted: S. cerevisiae rad50 strain growth inhibition; at 50.0 µM; hits give high values. Summed up: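 Inhibition values express reduced yeast growth in compound-treated cultures relative to vehicle-treated controls.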
Assay [2] can be described thus: NCI Yeast Anticancer Drug Screen. Data for the mec2-1 strain (AID 157). To be noted: S. cerevisiae mec2-1 strain, at 50.0 µM, hits give high values. Summed up: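 Compounds were applied to mec2-1 yeast cells. Their growth was then compared with that of vehicle-treated cultures to give growth inhibition.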
Assay [3] in a line: NCI Yeast Anticancer Drug Screen. Data for the sgs1 mgt1 strain (AID 161).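 Further: 0% = growth of cultures given vehicle only.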 To be noted: S. cerevisiae sgs1 mgt1 strain, at 50.0 µM, hits give high values. Put shortly: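 This yeast growth screen uses a strain with defined DNA-repair lesions; compound-treated growth is compared with vehicle-treated growth.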
A short description of assay [4]: NCI Yeast Anticancer Drug Screen. Data for the cln2 rad14 strain (AID 165).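 Further: 0% = growth equal to vehicle treated cultures.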 The following applies: S. cerevisiae cln2 rad14 strain, at 50.0 µM, hits give high values. Summed up:
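Strain: cln2 rad14 yeast, altered in cell cycle control and DNA damage repair. Read-out: growth inhibition vs vehicle.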

Assay [5] is described as follows: NCI Yeast Anticancer Drug Screen. Data for the bub3 strain (AID 167). To be noted: S. cerevisiae bub3 mutant strain, at 50.0 µM, hits give high values. Put shortly:
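Steps: expose the mutant yeast strain to compound; grow alongside vehicle-treated cultures; measure growth; express inhibition against the vehicle cultures.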

The nature of assay [6]: NCI Yeast Anticancer Drug Screen. Data for the mlh1 rad18 strain (AID 175). To be noted: S. cerevisiae mlh1 rad18 strain growth inhibition; at 50.0 µM; hits give high values. Summed up:
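A repair-deficient yeast strain is exposed to test compound, and growth is scored relative to vehicle-treated controls.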

With `CCC1(CC)C(=O)NC(=O)N(C)C1=O`, the growth inhibition in assay [1] is 33.4%; in assay [2], 10.2%; in assay [3], 31.5%; in assay [4], 28.8%; in assay [5], 8.25%; in assay [6] it was 24.7%.
As to `CN(C)c1ccc2c(c1)Cc1ccccc1-2`, the growth inhibition is 1% in assay [1]; -8.65% in assay [2]; 18.2% in assay [3]; -24.1% in assay [4]; 44% in assay [5]; -25.8% in assay [6].
As for `ClC(OC(Cl)C(Cl)(Cl)Cl)C(Cl)(Cl)Cl` (centres undefined), the growth inhibition was 52% in assay [1]; 6.1% in assay [2]; 30.9% in assay [3]; 20.9% in assay [4]; 46.5% in assay [5]; 26.2% in assay [6].
Consider `O=C(O)CCCNSc1ccccc1[N+](=O)[O-]`, for which the growth inhibition in assay [1] was 71.2% (active); in assay [2], 44.5%; in assay [3] it was 73% (active); in assay [4], 48.9%; in assay [5], 68.4%; in assay [6], 72% (active).
Consider `CC(=O)OC1OC(CS[As](C)CCO)C(OC(C)=O)C(OC(C)=O)C1OC(C)=O` (centres undefined), for which the growth inhibition is 12.8% in assay [1]; -16.9% in assay [2]; -15.3% in assay [3]; -8% in assay [4]; -0.85% in assay [5]; -9.55% in assay [6].
Consider `CN(C)CCc1ccc(O)cc1`, for which the growth inhibition in assay [1] is 3.9% and -2.85%; in assay [2] it was 4.2% and 2.8%; in assay [3], 10.1% and -3.15%; in assay [4], 5.55% and -16.4%; in assay [5], 2.85% and -2.9%; in assay [6] it was -0.85% and 4.85%.
Take `Cc1c[n+]2ccc3ccccc3c2c2ccccc12`: the growth inhibition was -3.9% in assay [1]; -10.9% in assay [2]; -8.65% in assay [3]; -78.2% in assay [4]; -3.2% in assay [5]; -11.7% in assay [6].
For `Cc1cc(C=C2C(=O)NC(=S)NC2=O)c(C)n1-c1ccccc1`, the growth inhibition in assay [1] is 14.3%; in assay [2], -4.6%; in assay [3], 17.7%; in assay [4] it was -43.3%; in assay [5] it was 8.6%; in assay [6], 5.15%.
For the compound `C[C@]12CC[C@H]3[C@@H](CCC4=CC(=O)CC[C@@]43C)[C@@H]1CC[C@@H]2OC(=O)c1cccc2c(=O)c3ccccc3[nH]c12`, the growth inhibition in assay [1] was 30.6%; in assay [2] it was 73% (active); in assay [3], 82.1% (active); in assay [4], 34.2%; in assay [5] it was 71.2% (active); in assay [6], 4.1%.
Take `CC1=C(C#N)C2(CCN(C)CC2)C(C#N)=C(C)N1`: the growth inhibition is 13.3% in assay [1]; 8.75% in assay [2]; 3.05% in assay [3]; -27.9% in assay [4]; -3% in assay [5]; -4.4% in assay [6].
`CC(=O)NC(ON1C(=O)COc2ccccc21)C(Cl)(Cl)Cl` (centres undefined): the growth inhibition in assay [1] is 27.6%; in assay [2], -16.8%; in assay [3], -13.2%; in assay [4] it was 10.2%; in assay [5] it was 26.6%; in assay [6] it was 7.95%.
Turning to `C[C@]12C=CC(=O)NC[C@@H]1CC[C@@H]1[C@@H]2CC[C@]2(C)[C@@H](OC(=O)COc3ccc(N(CCCl)CCCl)cc3)CC[C@@H]12`, the growth inhibition in assay [1] was 18.1%; in assay [2] it was 5.05%; in assay [3], 8.1%; in assay [4], 1.2%; in assay [5], 3.05%; in assay [6], -7.65%.
Take `NC1=C(N2CC2)C(=O)C(N)=C(N2CC2)C1=O`: the growth inhibition in assay [1] is 9.1%; in assay [2], -21.4%; in assay [3] it was -8.4%; in assay [4] it was 7.9%; in assay [5] it was -25.6%; in assay [6] it was -12.7%.
Take `O=[N+]([O-])O.[Tl]`: the growth inhibition was -5.5% in assay [1]; -23.2% in assay [2]; -16.8% in assay [3]; 6.8% in assay [4]; -19.4% in assay [5]; -18.4% in assay [6].
Regarding `O=C([O-])C(F)(F)F.O=[N+]([O-])O.[Co+3].[NH2-].[NH2-].[NH2-].[NH2-].[NH2-]`, the growth inhibition in assay [1] is 5.25%; in assay [2] it was 2%; in assay [3], 7.7%; in assay [4] it was -5.65%; in assay [5], 5%; in assay [6], 39.6%.
In the case of `CC(C)[C@](O)(C(=O)OCC1=CC[N+]2([O-])CC[C@@H](O)[C@@H]12)[C@H](C)O` (some centres undefined), the growth inhibition in assay [1] is -10.2%; in assay [2], -46.3%; in assay [3] it was 4.35%; in assay [4] it was -0.85%; in assay [5] it was -26.2%; in assay [6], -10.2%.
With `Cc1cc2[nH]c3c(C#N)c(OC(=O)N(C)C)c(C)c(=O)n3c2cc1C`, the growth inhibition was 37.3% in assay [1]; 22.3% in assay [2]; 31.6% in assay [3]; 17.1% in assay [4]; 27.9% in assay [5]; 39% in assay [6].
With `C/C=C1/CN2CCC34C(=C(C(=O)OC)C1CC23)Nc1ccc(O)cc14` (centres undefined), the growth inhibition was 2.9% in assay [1]; 2.3% in assay [2]; 27.7% in assay [3]; -4.05% in assay [4]; 1.65% in assay [5]; -61% in assay [6].
For the compound `C[CH2][Sn]([CH2]C)([O]C(=O)c1ccccc1F)[O]C(=O)c1ccccc1F`, the growth inhibition is -8.75% in assay [1]; 27.6% in assay [2]; 4.1% in assay [3]; 22.6% in assay [4]; 22.8% in assay [5]; 28.1% in assay [6].
